Measurements from PMC9911399, “Two distinct binding modes provide the RNA-binding protein RbFox with extraordinary sequence specificity”.
Changes are numbered by the printed parent chain; changes in the protein carry UniProt numbers. Whole data set: some 16,000 sequences, median “ka relative to ugcaugu” near 0.0091, cut for the highest 2% near 0.032. Shown is part of a subset that was picked to be rich in the highest values.

T1: RBFOX1 RRM (Homo sapiens, UniProt Q9NWB1 109-208)
T1 sequence: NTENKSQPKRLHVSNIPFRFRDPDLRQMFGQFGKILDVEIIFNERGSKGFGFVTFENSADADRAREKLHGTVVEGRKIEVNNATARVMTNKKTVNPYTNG

B1: ACUCCAA (DNA:RNA)
RNA: GGGAGACCGGAAUUCAGAUUGUCCACUCCAAUUAAAUCCCGUCGUAGCCACCA
DNA 1: CAATCTGAATTCCGGTCTCCC
DNA 2: TGGTGGCTACGACGGGATT
B2: ACCAGAU (DNA:RNA)
RNA: B1 RNA with U27C, C28A, C29G, A31U
DNA 1: CAATCTGAATTCCGGTCTCCC
DNA 2: TGGTGGCTACGACGGGATT
B3: AAGCGUC (DNA:RNA)
RNA: B1 RNA with C26A, U27G, C29G, A30U, A31C
DNA 1: CAATCTGAATTCCGGTCTCCC
DNA 2: TGGTGGCTACGACGGGATT
B4: CAUGGGA (DNA:RNA)
RNA: B1 RNA with A25C, C26A, C28G, C29G, A30G
DNA 1: CAATCTGAATTCCGGTCTCCC
DNA 2: TGGTGGCTACGACGGGATT
B5: GGCGGCC (DNA:RNA)
RNA: GGGAGACCGGAAUUCAGAUUGUCCGGCGGCCUUAAAUCCCGUCGUAGCCACCA
DNA 1: CAATCTGAATTCCGGTCTCCC
DNA 2: TGGTGGCTACGACGGGATT
B6: GUGGUCC (DNA:RNA)
RNA: B5 RNA with G26U, C27G, G29U
DNA 1: CAATCTGAATTCCGGTCTCCC
DNA 2: TGGTGGCTACGACGGGATT
B7: GUCCUUG (DNA:RNA)
RNA: B5 RNA with G26U, G28C, G29U, C30U, C31G
DNA 1: CAATCTGAATTCCGGTCTCCC
DNA 2: TGGTGGCTACGACGGGATT
B8: UUGUCCG (DNA:RNA)
RNA: B1 RNA with A25U, C26U, U27G, C28U, A30C, A31G
DNA 1: CAATCTGAATTCCGGTCTCCC
DNA 2: TGGTGGCTACGACGGGATT
B9: UUGGUCG (DNA:RNA)
RNA: B5 RNA with G25U, G26U, C27G, G29U, C31G
DNA 1: CAATCTGAATTCCGGTCTCCC
DNA 2: TGGTGGCTACGACGGGATT
B10: UUGGUUG (DNA:RNA)
RNA: B5 RNA with G25U, G26U, C27G, G29U, C30U, C31G
DNA 1: CAATCTGAATTCCGGTCTCCC
DNA 2: TGGTGGCTACGACGGGATT
B11: GGCCUUG (DNA:RNA)
RNA: B5 RNA with G28C, G29U, C30U, C31G
DNA 1: CAATCTGAATTCCGGTCTCCC
DNA 2: TGGTGGCTACGACGGGATT
B12: UUGUUCG (DNA:RNA)
RNA: B5 RNA with G25U, G26U, C27G, G28U, G29U, C31G
DNA 1: CAATCTGAATTCCGGTCTCCC
DNA 2: TGGTGGCTACGACGGGATT
B13: UCCUUGG (DNA:RNA)
RNA: B1 RNA with A25U, U27C, C28U, C29U, A30G, A31G
DNA 1: CAATCTGAATTCCGGTCTCCC
DNA 2: TGGTGGCTACGACGGGATT
B14: GUCGGCC (DNA:RNA)
RNA: B5 RNA with G26U
DNA 1: CAATCTGAATTCCGGTCTCCC
DNA 2: TGGTGGCTACGACGGGATT
B15: UUGUUGG (DNA:RNA)
RNA: GGGAGACCGGAAUUCAGAUUGUCCUUGUUGGUUAAAUCCCGUCGUAGCCACCA
DNA 1: CAATCTGAATTCCGGTCTCCC
DNA 2: TGGTGGCTACGACGGGATT
B16: UUGGUCC (DNA:RNA)
RNA: B15 RNA with U28G, G30C, G31C
DNA 1: CAATCTGAATTCCGGTCTCCC
DNA 2: TGGTGGCTACGACGGGATT
B17: GACUGGA (DNA:RNA)
RNA: B5 RNA with G26A, G28U, C30G, C31A
DNA 1: CAATCTGAATTCCGGTCTCCC
DNA 2: TGGTGGCTACGACGGGATT
B18: AUGUUUG (DNA:RNA)
RNA: B15 RNA with U25A, G30U
DNA 1: CAATCTGAATTCCGGTCTCCC
DNA 2: TGGTGGCTACGACGGGATT
B19: AUCAGUG (DNA:RNA)
RNA: B5 RNA with G25A, G26U, G28A, C30U, C31G
DNA 1: CAATCTGAATTCCGGTCTCCC
DNA 2: TGGTGGCTACGACGGGATT
B20: AGUUGGA (DNA:RNA)
RNA: B1 RNA with C26G, C28U, C29G, A30G
DNA 1: CAATCTGAATTCCGGTCTCCC
DNA 2: TGGTGGCTACGACGGGATT
B21: ACGCCGG (DNA:RNA)
RNA: B1 RNA with U27G, A30G, A31G
DNA 1: CAATCTGAATTCCGGTCTCCC
DNA 2: TGGTGGCTACGACGGGATT
B22: GAGGGUG (DNA:RNA)
RNA: B5 RNA with G26A, C27G, C30U, C31G
DNA 1: CAATCTGAATTCCGGTCTCCC
DNA 2: TGGTGGCTACGACGGGATT
B23: UGUUCUC (DNA:RNA)
RNA: B1 RNA with A25U, C26G, C28U, A30U, A31C
DNA 1: CAATCTGAATTCCGGTCTCCC
DNA 2: TGGTGGCTACGACGGGATT
B24: AGAUUUA (DNA:RNA)
RNA: B1 RNA with C26G, U27A, C28U, C29U, A30U
DNA 1: CAATCTGAATTCCGGTCTCCC
DNA 2: TGGTGGCTACGACGGGATT
B25: GCGCCAC (DNA:RNA)
RNA: B1 RNA with A25G, U27G, A31C
DNA 1: CAATCTGAATTCCGGTCTCCC
DNA 2: TGGTGGCTACGACGGGATT
B26: GUGGUUG (DNA:RNA)
RNA: B15 RNA with U25G, U28G, G30U
DNA 1: CAATCTGAATTCCGGTCTCCC
DNA 2: TGGTGGCTACGACGGGATT
B27: GUCGUGG (DNA:RNA)
RNA: B15 RNA with U25G, G27C, U28G
DNA 1: CAATCTGAATTCCGGTCTCCC
DNA 2: TGGTGGCTACGACGGGATT
B28: GUGGUGG (DNA:RNA)
RNA: B15 RNA with U25G, U28G
DNA 1: CAATCTGAATTCCGGTCTCCC
DNA 2: TGGTGGCTACGACGGGATT
B29: UGGGGGA (DNA:RNA)
RNA: B5 RNA with G25U, C27G, C30G, C31A
DNA 1: CAATCTGAATTCCGGTCTCCC
DNA 2: TGGTGGCTACGACGGGATT
B30: CUGGAUG (DNA:RNA)
RNA: B15 RNA with U25C, U28G, U29A, G30U
DNA 1: CAATCTGAATTCCGGTCTCCC
DNA 2: TGGTGGCTACGACGGGATT
B31: CGGAUGU (DNA:RNA)
RNA: B15 RNA with U25C, U26G, U28A, G31U
DNA 1: CAATCTGAATTCCGGTCTCCC
DNA 2: TGGTGGCTACGACGGGATT
B32: UGGGAGA (DNA:RNA)
RNA: B15 RNA with U26G, U28G, U29A, G31A
DNA 1: CAATCTGAATTCCGGTCTCCC
DNA 2: TGGTGGCTACGACGGGATT
B33: CCCUGGA (DNA:RNA)
RNA: B1 RNA with A25C, U27C, C28U, C29G, A30G
DNA 1: CAATCTGAATTCCGGTCTCCC
DNA 2: TGGTGGCTACGACGGGATT
B34: UGGAUGU (DNA:RNA)
RNA: B15 RNA with U26G, U28A, G31U
DNA 1: CAATCTGAATTCCGGTCTCCC
DNA 2: TGGTGGCTACGACGGGATT
B35: UGCGAUG (DNA:RNA)
RNA: B5 RNA with G25U, G29A, C30U, C31G
DNA 1: CAATCTGAATTCCGGTCTCCC
DNA 2: TGGTGGCTACGACGGGATT
B36: UGGAUUU (DNA:RNA)
RNA: B15 RNA with U26G, U28A, G30U, G31U
DNA 1: CAATCTGAATTCCGGTCTCCC
DNA 2: TGGTGGCTACGACGGGATT
B37: UGCGAUC (DNA:RNA)
RNA: B5 RNA with G25U, G29A, C30U
DNA 1: CAATCTGAATTCCGGTCTCCC
DNA 2: TGGTGGCTACGACGGGATT
B38: UGCGCGA (DNA:RNA)
RNA: B5 RNA with G25U, G29C, C30G, C31A
DNA 1: CAATCTGAATTCCGGTCTCCC
DNA 2: TGGTGGCTACGACGGGATT
B39: UGGGAUG (DNA:RNA)
RNA: B15 RNA with U26G, U28G, U29A, G30U
DNA 1: CAATCTGAATTCCGGTCTCCC
DNA 2: TGGTGGCTACGACGGGATT
B40: CUGGAGA (DNA:RNA)
RNA: B15 RNA with U25C, U28G, U29A, G31A
DNA 1: CAATCTGAATTCCGGTCTCCC
DNA 2: TGGTGGCTACGACGGGATT

Target: T1, RBFOX1 RRM
Experiment: EMSA; HiTS-Eq, 1 nM pool, 10 min; buffer printed only for the single-RNA assays: 10 mM Tris pH 7.5, 150 mM NaCl, 3.4 mM EDTA, 0.001% NP-40, 30 C
Conditions: tags: His6 N-terminal (pET28a); label: 5' 32P
Outline: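 These values rest on relative association constants, computed from read-count changes of each RNA species versus the control reaction and normalised to the cognate motif. Reads came from free RNA recovered by 8% native PAGE after purified RbFox RRM (wild type or mutant) at increasing concentrations was equilibrated for 10 min in 50 µL with 1 nM of a 5′-radiolabelled pool with 7 randomized nucleotides and DNA-annealed flanks.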

| Binder | binding signal |
| --- | --- |
| B1 | 0.000959 KA relative to UGCAUGU |
| B2 | 0.00102 KA relative to UGCAUGU |
| B3 | 0.00965 KA relative to UGCAUGU |
| B4 | 0.00261 KA relative to UGCAUGU |
| B5 | 0.0183 KA relative to UGCAUGU |
| B6 | 0.0226 KA relative to UGCAUGU |
| B7 | 0.0114 KA relative to UGCAUGU |
| B8 | 0.0163 KA relative to UGCAUGU |
| B9 | 0.0376 KA relative to UGCAUGU |
| B10 | 0.0398 KA relative to UGCAUGU |
| B11 | 0.0328 KA relative to UGCAUGU |
| B12 | 0.0364 KA relative to UGCAUGU |
| B13 | 0.0132 KA relative to UGCAUGU |
| B14 | 0.0169 KA relative to UGCAUGU |
| B15 | 0.0248 KA relative to UGCAUGU |
| B16 | 0.0262 KA relative to UGCAUGU |
| B17 | 0.0138 KA relative to UGCAUGU |
| B18 | 0.0211 KA relative to UGCAUGU |
| B19 | 0.00865 KA relative to UGCAUGU |
| B20 | 0.00398 KA relative to UGCAUGU |

| Binder | binding signal |
| --- | --- |
| B21 | 0.00777 KA relative to UGCAUGU |
| B22 | 0.0242 KA relative to UGCAUGU |
| B23 | 0.0181 KA relative to UGCAUGU |
| B24 | 0.00707 KA relative to UGCAUGU |
| B25 | 0.00734 KA relative to UGCAUGU |
| B26 | 0.0321 KA relative to UGCAUGU |
| B27 | 0.0185 KA relative to UGCAUGU |
| B28 | 0.0237 KA relative to UGCAUGU |
| B29 | 0.0155 KA relative to UGCAUGU |
| B30 | 0.0353 KA relative to UGCAUGU |
| B31 | 0.0261 KA relative to UGCAUGU |
| B32 | 0.025 KA relative to UGCAUGU |
| B33 | 0.013 KA relative to UGCAUGU |
| B34 | 0.0494 KA relative to UGCAUGU |
| B35 | 0.0369 KA relative to UGCAUGU |
| B36 | 0.0242 KA relative to UGCAUGU |
| B37 | 0.0166 KA relative to UGCAUGU |
| B38 | 0.0211 KA relative to UGCAUGU |
| B39 | 0.0414 KA relative to UGCAUGU |
| B40 | 0.0188 KA relative to UGCAUGU |
